Out of some 5,500 compounds screened, about 2,000 (36%) were called active. Inconclusive results (about 18%) are left out. Cut-off read from the data, not from the text of the source: active = normalized growth mostly below about 0.91 (no sharp cut-off); inconclusive = no clear call, values can overlap the other calls; inactive = mostly above about 0.92. The list shows a part of the results.
Assay: chemical genetic growth profiling, strain panel (AID 1159580);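 note: tested at 20 µM; growth read once vehicle control cultures reached saturation at 30 °C; 1 = growth at the plate median or of vehicle wells; lower values mean less growth of the strain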
Settings: S. cerevisiae deletion strains, growth OD

Measured: normalized growth

NC(=O)c1cccnc1
inactive: locus YAL021C, strain ccr4, hits give low values 0.969 | locus YAL026C, strain drs2, hits give low values 0.979 | locus YAL030W, strain snc1, hits give low values 0.958 | locus YBL061C, strain skt5, hits give low values 0.971 | locus YBR009C, strain hhf1, hits give low values 0.974 | locus YBR023C, strain chs3, hits give low values 0.98 | locus YBR171W, strain sec66, hits give low values 0.968 | locus YBR231C, strain swc5, hits give low values 0.995 | locus YBR279W, strain paf1, hits give low values 0.991 | locus YCL011C, strain gbp2, hits give low values 0.979 | locus YCL016C, strain dcc1, hits give low values 0.978 | locus YCL061C, strain MRC1, hits give low values 0.986 | locus YCL069W, strain vba3, hits give low values 0.986 | locus YCR088W, strain abp1, hits give low values 0.97 | locus YDL005C, strain med2, hits give low values 0.966 | locus YDL040C, strain nat1, hits give low values 0.992 | locus YDR001C, strain nth1, hits give low values 0.972 | locus YDR069C, strain doa4, hits give low values 0.972 | locus YDR137W, strain rgp1, hits give low values 0.994 | locus YDR159W, strain sac3, hits give low values 0.97 | locus YDR195W, strain ref2 0.996 | locus YDR297W, strain sur2, hits give low values 0.975 | locus YDR334W, strain swr1, hits give low values 0.928 | locus YDR335W, strain msn5, hits give low values 0.975 | locus YDR392W, strain spt3, hits give low values 0.985 | locus YEL003W, strain gim4, hits give low values 0.975 | locus YEL037C, strain rad23, hits give low values 0.987 | locus YEL061C, strain CIN8 (second series), hits give low values 0.983 | locus YER015W, strain faa2, hits give low values 0.992 | locus YER016W, strain bim1, hits give low values 0.981 | locus YER111C, strain swi4, hits give low values 0.985 | locus YER155C, strain BEM2 (second series), hits give low values 0.98 | locus YFR010W, strain ubp6, hits give low values 0.971 | locus YGL167C, strain pmr1, hits give low values 0.984 | locus YGL173C, strain kem1, hits give low values 0.957 | locus YGL227W, strain vid30, hits give low values 0.959 | locus YGL240W, strain doc1, hits give low values 0.963 | locus YGL253W, strain hxk2, hits give low values 0.998 | locus YHR013C, strain ard1, hits give low values 0.972 | locus YHR027C, strain rpn1, hits give low values 0.959 | locus YHR030C, strain SLT2, hits give low values 0.971 | locus YHR079C, strain IRE1, hits give low values 0.961 | locus YHR142W, strain chs7, hits give low values 0.976 | locus YJL092W, strain hpr5, hits give low values 0.982 | locus YJL095W, strain BCK1 (second series), hits give low values 0.979 | locus YJL095W, strain BCK1, hits give low values 0.974 | locus YJL115W, strain asf1, hits give low values 0.96 | locus YJL129C, strain trk1, hits give low values 0.996 | locus YJL154C, strain vps35, hits give low values 0.964 | locus YJL164C, strain tpk1, hits give low values 0.992 | locus YJL166W, strain qcr8, hits give low values 0.978 | locus YJL187C, strain SWE1, hits give low values 0.982 | locus YJR066W, strain TOR1, hits give low values 0.928 | locus YKL160W, strain elf1, hits give low values 0.991 | locus YKR026C, strain gcn3, hits give low values 0.976 | locus YKR091W, strain srl3, hits give low values 0.986 | locus YLL001W, strain dnm1, hits give low values 0.991 | locus YLL026W, hits give low values 0.951 | locus YLL041C, strain sdh2, hits give low values 0.982 | locus YLR027C, strain aat2, hits give low values 0.948 | locus YLR113W, strain HOG1, hits give low values 0.973 | locus YLR221C, strain rsa3, hits give low values 0.974 | locus YLR258W, strain gsy2, hits give low values 0.984 | locus YLR262C, strain YPT6 (second series), hits give low values 0.965 | locus YLR320W, strain mms22, hits give low values 1 | locus YLR342W, strain FKS1, hits give low values 0.983 | locus YLR357W, strain rsc2, hits give low values 0.979 | locus YLR370C, strain arc18, hits give low values 0.986 | locus YLR384C, strain iki3, hits give low values 0.987 | locus YML120C, strain ndi1, hits give low values 0.982 | locus YMR058W, strain fet3, hits give low values 0.979 | locus YMR125W, strain sto1, hits give low values 0.963 | locus YMR129W, hits give low values 0.99 | locus YMR205C, strain PFK2, hits give low values 0.962 | locus YMR231W, strain pep5, hits give low values 0.978 | locus YNL071W, strain lat1, hits give low values 0.975 | locus YNL183C, strain NPR1, hits give low values 0.949 | locus YNL209W, strain ssb2, hits give low values 0.979 | locus YNL248C, strain rpa49, hits give low values 0.973 | locus YNL322C, strain KRE1 (second series), hits give low values 0.98 | locus YNR049C, strain mso1, hits give low values 0.966 | locus YOR001W, strain rrp6, hits give low values 0.983 | locus YOR070C, strain gyp1, hits give low values 0.983 | locus YOR080W, strain dia2, hits give low values 0.978 | locus YOR083W, strain WHI5, hits give low values 0.986 | locus YOR106W, strain vam3, hits give low values 0.986 | locus YOR231W, strain MKK1, hits give low values 0.975 | locus YOR265W, strain rbl2, hits give low values 0.983 | locus YOR270C, strain vph1, hits give low values 0.978 | locus YOR290C, strain snf2, hits give low values 0.996 | locus YPL051W, strain arl3, hits give low values 0.999 | locus YPL078C, strain atp4, hits give low values 0.98 | locus YPL106C, strain sse1, hits give low values 0.927 | locus YPL240C, strain hsp82, hits give low values 0.978 | locus YPL256C, strain CLN2, hits give low values 0.992

From PubChem BioAssay AID1159580 (chemical genetic matrix, 2015)
